Molecules are shown by their SMILES. Several values for one entry are separate records, joined by “and”; a condition that tells them apart may be missing. Equal values may be shown once. Compounds without any hit were thinned out: in the full panel of roughly 83,000, 20% have a hit.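 Plates (96-well) were seeded with cells, treated with compound at one concentration, and incubated for 48 hours before percent growth was determined.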 Activity calls are given as the source filed them.

For the first assay, the system named is MCF7 breast. The experiment in a line: NCI-60 one-dose screen, 48 h (100 = growth as untreated, 0 = no growth, -100 = all killed). Conditions: 10 µM. How it is done: Growth inhibition of the MCF7 human tumor cell line is measured as a screen for anti-cancer activity. Cells are grown in 96 well plates and exposed to the test compound for 48 hours. Compounds are tested at a single concentration, which is 10^-5 M for most compounds. The reported endpoint is percent growth (GI% or GIPRCNT), where numbers from 0 - 100% represent growth inhibition, and numbers from -100% - 0 represent cell death. For example, a value of 40 represents 60% growth inhibition. A value of 0 means no net growth occurred over the course of the experiment. A value of -40 indicates 40% of cells at the beginning of the experiment died by the end of the experiment. A value of -100 means all cells are dead at the end of the experiment.
NCI-60 Human Tumor Cell Lines Screen was performed using the standard one-dose NCI protocol, which is described in more detail at https://dtp.cancer.gov/discovery_development/nci-60/default.htm.
Compounds with GIPRCNT values below 10 were considered active. Activity score was based on GIPRCNT using the following formula: […]
Score is 0 for GIPRCNT values of 100 or above, 50 for GIPRCNT values of 0, and 100 for GIPRCNT values of -100.
For `O=C(O)CCCc1ccc(N(CCCl)CCCl)cc1`, the growth was 80.9% (inactive) and 68.4% (inactive).

Staying with this assay, now noted: 10 µM unless noted.
Consider `NC(=O)c1c(Br)c(Br)c(Br)c(Br)c1C(=O)O` (tested in a mixture with another compound), for which the growth is 79.5% (inactive) and 88.8% (inactive).

On to `COCC1OC2OC3C(COC)OC(OC4C(COC)OC(OC5C(COC)OC(OC6C(COC)OC(OC7C(COC)OC(OC8C(COC)OC(OC1C(O)C2O)C(O)C8O)C(O)C7O)C(O)C6O)C(O)C5O)C(O)C4O)C(O)C3O` (stereo not given) (tested in a mixture with another compound), for which the growth is 101% (inactive).

On to `CC1=C([Te]c2ccccc2)C(=O)c2ccccc2C1=O`, for which the growth is -77.3% (active).

As for `O=C(NC(Cl)=C(Cl)Cl)P(=O)(c1ccccc1)c1ccccc1`, the growth was 97.3% (inactive).

For the molecule `CC[C@H](CC[C@@H](C)[C@H]1CC[C@H]2[C@@H]3CC[C@H]4C[C@]5(CC[C@]4(C)[C@H]3CC[C@]12C)OO[C@](C)(C(F)(F)F)O5)C(C)C`, the growth was 93.2% (inactive).

As to `CC1=CC(=O)CCC12CCOC2=O` (stereo not given), the growth was 97.4% (inactive).

With `C[C@]12CCc3sc(Nc4ccc(O)cc4)nc3C1=CC[C@@H]1[C@@H]2CC[C@]2(C)C(=O)CC[C@@H]12`, the growth is 3.11% (active).

Consider `O=CC1(c2ccccc2)CCN(Cc2ccccc2)CC1`, for which the growth is 103% (inactive).

On to `CCCCS(=O)(=O)Cl`, for which the growth is 97.7% (inactive).

For `CCN1C(=O)NC(=O)C(C)(N2C(=O)c3c(F)c(F)c(F)c(F)c3C2=O)C1=O` (stereo not given), the growth is 13.3% (inactive).

With `O=[P+](O)c1cccnc1`, the growth was 102% (inactive).

Take `COC(=O)[C@@H](C)C[C@H](Cc1ccccc1)NC(=O)c1cccc([C@@H](C[C@H](C(C)C)N(C)C(=O)[C@@H](NC(=O)[C@H]2CCCCN2C)C2CC2)OC(C)=O)n1`: the growth is 14% (inactive).

Consider `CC1(C)C2CCC1(CS(=O)(=O)O)C(=O)C2` (stereo not given), for which the growth is 101% (inactive) and 112% (inactive).

For `CC1(C)N=C(N)N=C(N)N1c1ccc(CCC(=O)Nc2ccc(S(=O)(=O)F)cc2)cc1`, the growth was 24.9% (inactive).

Turning to `CCCC1CCCCC12C(=O)NC(=O)NC2=O` (stereo not given), the growth was 98.6% (inactive) and 99.9% (inactive).

Take `Cc1ccc(NC2=N[C@]34CC(=O)CC[C@]3(C)[C@H]3CC[C@]5(C)C(=O)CC[C@H]5[C@@H]3C[C@@H]4S2)c(C)c1`: the growth was 18.2% (inactive).

Regarding `O=P1(N(CCCl)CCCl)NCCCO1` (stereo not given), the growth was 96.8% (inactive).

As to `O=[N+]([O-])c1ccc(CI)cc1`, the growth is 21.7% (inactive).

Turning to `Cn1cc(C(=O)C[n+]2ccccc2)c2ccccc21`, the growth was 101% (inactive).

Take `COc1ccc(N(CC(=O)NCCC[Te]c2ccccc2)C(=O)c2ccccc2)cc1`: the growth was 13.2% (inactive).

For `CC[C@@H](C)C(=O)O[C@H]1[C@H](O)[C@H]2[C@@H](CN3C[C@@H](C)CC[C@H]3[C@@]2(C)O)[C@@H]2C[C@]34O[C@]5(O)[C@@H](OC(=O)[C@@](C)(O)CC)CC[C@@]3(C)[C@@H]5[C@@H](OC(C)=O)[C@@H](OC(C)=O)[C@H]4[C@@]21O`, the growth is 98.4% (inactive).

For `CN(C)c1ccc([N+](=O)[O-])c([N+](=O)[O-])c1`, the growth was 83.6% (inactive) and 91% (inactive).

In the case of `COc1ccc(N)cc1OC`, the growth was 102% (inactive).

In the case of `CCCCCCCCCCCCCCCC[N+](C)(C)C`, the growth was -78% (active) and 16.9% (inactive).

With `N[C@@H](CCC(=O)CCl)C(=O)O`, the growth was 87.9% [20 µM] (inactive).

For `Clc1ccc(COC(Cn2ccnc2)c2ccc(Cl)cc2Cl)c(Cl)c1` (stereo not given), the growth is 39.3% (inactive) and 35% (inactive).

For `O=C(O)C(O)c1ccc(Cl)cc1` (stereo not given), the growth is 97.1% (inactive) and 106% (inactive).

Take `COC(=O)CCP(CCC(=O)OC)c1ccccc1`: the growth is 97.6% (inactive).

For the molecule `CCOC(=O)P(=O)(OCC)OCC`, the growth was 106% (inactive).

As to `CO[C@H]1[C@H](O[C@@H]2C[C@@H]3C/C=C/C(=O)O[C@@H](CO)C[C@H](O)[C@@H]4C[C@H](C)[C@H](C/C=C\C=C\[C@H](C)C[C@H](C2)O3)O4)O[C@@H](C)[C@H](O)[C@H]1O`, the growth was 29.1% (inactive).

As for `CCOP(=O)(NC)OCC`, the growth is 101% (inactive).

Turning to `CC(Oc1ccc(-c2ccccc2)cc1)C(=O)O` (stereo not given), the growth was 103% (inactive).

`C[C@]12CCc3nc(-c4ccc(O)c(O)c4)sc3C1=CC[C@@H]1[C@@H]2CC[C@]2(C)C(=O)CC[C@@H]12`: the growth was 48.4% (inactive).

Consider `C=CCOC(=O)C(Br)CC` (stereo not given), for which the growth is 103% (inactive).

Turning to `CCC(Br)(CC)C(=O)NC(N)=O`, the growth was 94.6% (inactive).

Take `Cc1nc2ccccc2c(=O)n1-c1ccccc1F`: the growth was 93.9% (inactive).

With `C[C@]12CC[C@H]3[C@@H](CC=C4c5nc(N)sc5CC[C@@]43C)[C@@H]1CC[C@@H]2O`, the growth was 104% (inactive).

With `CN1CCN(c2ccc(Cl)cc2)CC1`, the growth is 62.6% (inactive).

The assay is the same for the next values; noted with them: 75 µM.
Take `O=C(O)CCCc1ccc(N(CCCl)CCCl)cc1`: the growth was 24.9% (inactive).

(Values after PubChem BioAssay (NCI).)
